PubChem BioAssay
For some of these results: Entries with a potency or affinity are not part of this list. The source made the active and inactive calls.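 Rule for the calls, unless noted: active = calcium signal ratio cut to more than 3 SD under the fully stimulated control mean yet still positive, in both repeats and the primary screen; inactive = the rest.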

Columns and labels:
[1] = test system: TRPC4 beta (transient receptor potential cation channel C4), mouse; test: TRPC4 cation channel opening, retest – cell-based, Fluo4 calcium, HEK293 TRPC4beta/mu-opioid, duplicates, 10 µM, confirmation (AID 2426;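 active = fluorescence ratio normalized to control raised more than 50% in primary screen plus both repeat runs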;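 for activation: percent rise of integrated ratio over buffer wells lacking compound which define 0%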); conditions: Fluo4 calcium fluorescence, at 10 µM; stronger effect = higher value
[2] = test system: transient receptor potential cation channel C4 beta (TRPC4), mouse; test: TRPC4 cation channel opening, second retest – cell-based, second round, Fluo4, HEK293 TRPC4beta/mu-opioid, 1 µM, confirmation (AID 2461;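 active = primary screen active and over 50% activation in each of two duplicate runs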;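 for activation: 0% = wells without test compound as baseline of integrated fluorescence ratio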); conditions: Fluo4 calcium fluorescence, at 1 µM; stronger effect = higher value
[3] = test system: TRPC4 (transient receptor potential cation channel C4 beta), mouse; test: potentiation of DAMGO EC20 TRPC4 response – cell-based, second round, Fluo-4, HEK293 TRPC4beta/mu-opioid, 1 µM, confirmation (AID 2554;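 active = primary screen hit whose fluorescence ratio, in both repeats, exceeds the weak agonist control mean by 3 SD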); conditions: DAMGO EC20, Fluo-4 calcium flux, at 1 µM; stronger effect = higher value
[4] = test system: TRPC4 beta (transient receptor potential cation channel C4), mouse; test: potentiation of DAMGO EC20 TRPC4 response – cell-based, Fluo-4, HEK293 TRPC4beta/mu-opioid, confirmation (AID 2555;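 active = primary screen hit whose calcium fluorescence ratio, in both repeats, exceeds the weak agonist control mean by 3 SD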); conditions: DAMGO EC20, Fluo-4 calcium flux, at 10 µM; stronger effect = higher value
[5] = biological target: Short transient receptor potential channel 4 (Mus musculus) (UniProt Q9QUQ5); test: blockers of DAMGO-evoked TRPC4 calcium flux – cell-based, Fluo4, HEK293 TRPC4beta/mu-opioid, confirmation (AID 2636;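 active = calcium signal cut by more than 3 SD below the full-agonist control yet still positive, in both repeats and the earlier primary screen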); conditions: at 10 µM; stronger effect = higher value
[6] = biological target: Short transient receptor potential channel 4 (Mus musculus) (UniProt Q9QUQ5); test: blockers of DAMGO-evoked TRPC4 calcium flux – cell-based, second round, Fluo4, HEK293 TRPC4beta/mu-opioid, 1 µM, confirmation (AID 2637); conditions: at 1 µM; stronger effect = higher value
[7] = biological target: Short transient receptor potential channel 4 (Mus musculus) (UniProt Q9QUQ5); test: potentiation of DAMGO-evoked TRPC4 calcium signal – cell-based, HEK293 TRPC4/mu-opioid, Fluo-4 calcium, EC20 DAMGO, dose response (AID 434941;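 active = earlier screen potentiator hit that boosts the TRPC4 ion channel at some dose, with a dose response; inactive = no potentiation, no dose response, or not a prior hit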;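 note: calcium entry triggered by an EC20 dose of DAMGO at the co-expressed mu-opioid receptor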); conditions: HEK293 TRPC4/mu-opioid cells, Fluo-4 calcium fluorescence; series mostly up to 20 µM
[8] = biological target: Short transient receptor potential channel 4 (Mus musculus) (UniProt Q9QUQ5); test: block of DAMGO-driven TRPC4 calcium entry – cell-based, HEK293 TRPC4/mu-opioid, Fluo-4 calcium, dose response (AID 434942;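 active = primary screen inhibitor hit that blocks the TRPC4 channel at some tested dose, yielding a dose curve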); conditions: HEK293 TRPC4/mu-opioid cells, DAMGO-evoked Fluo-4 calcium ratio; series mostly up to 20 µM
[9] = biological target: Short transient receptor potential channel 6 (Mus musculus) (UniProt Q61143); test: TRPC6 blockade by TRPC4 inhibitor hits – cell-based, HEK293, membrane potential dye, duplicate, selectivity assay for TRPC4 inhibitor project, confirmation (AID 434948;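 active = active in primary screen and both duplicates, each dropping signal beyond three positive-control SD with fluorescence still positive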); conditions: HEK293 TRPC6, membrane potential dye fluorescence, at 10 µM; inhibition: stronger effect = higher value, stimulated with maximal-effect acetylcholine unless noted; outcome: stimulated with maximal-effect acetylcholine unless noted
[10] = biological target: Short transient receptor potential channel 6 (Mus musculus) (UniProt Q61143); test: TRPC6 opening by TRPC4 activator hits – cell-based, HEK293, membrane potential dye, duplicate, selectivity assay for TRPC4 activator project, confirmation (AID 434950;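 active = membrane potential signal rise above negative control mean plus 3 SD in both duplicates, also active in the earlier TRPC4 screen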;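 for activation: 0% = buffer only wells and 100% = acetylcholine maximal-effect wells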); conditions: HEK293 TRPC6, membrane potential fluorescence, at 10 µM; activation: stronger effect = higher value; outcome: activation
[11] = biological target: Short transient receptor potential channel 6 (Mus musculus) (UniProt Q61143); test: positive modulators of mouse TRPC6 channel – HEK293 cells, membrane potential dye, duplicate, selectivity assay for TRPC4 potentiator project, confirmation (AID 434952;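 active = compound raising the membrane signal above positive-control mean plus 3 SD in both repeats, and a primary screen hit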); conditions: HEK293 TRPC6, membrane potential dye fluorescence, at 10 µM; maximal acetylcholine added after compound unless noted
[12] = biological target: Short transient receptor potential channel 4 (Mus musculus) (UniProt Q9QUQ5); test: calcium flux activators in TRPC4/5HT1a cells, counter-screen for TRPC4 activator project, cell-based, second counter screen, HEK293 TRPC4/5HT1a, Fluo-4 (AID 434977;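 active = calcium signal rise above buffer-control mean plus 5 SD in both duplicates, and also a hit in the primary screen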;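 for activation: plate controls were assay buffer for no effect and maximal serotonin response for full effect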); conditions: Fluo-4 calcium flux, at 10 µM; stronger effect = higher value
[13] = serotonin-gated TRPC4 signal block – cell-based, second counter screen, HEK293 TRPC4/5HT1a, Fluo-4, counter-screen for TRPC4 inhibitor project, confirmation (AID 434978;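 active = primary screen active whose calcium signal fell more than 3 SD beyond the full-serotonin control mean in both duplicate plates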;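 note: serotonin given first at submaximal then at maximal dose after compound preincubation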); conditions: Fluo-4 calcium flux, at 10 µM; inhibition: stronger effect = higher value, serotonin added to trigger calcium flux unless noted; outcome: serotonin added to trigger calcium flux unless noted
[14] = test system: TRPC4 (mouse), co-expressed with 5HT1a in HEK293; test: enhancement of serotonin-evoked TRPC4 response – cell-based, second counter screen, HEK293 TRPC4/5HT1a, Fluo-4, counter-screen for TRPC4 potentiator project, confirmation (AID 434979;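 active = signal rise over 3 SD above mean of control wells given weak agonist, in both repeats and first screen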); conditions: Fluo-4 calcium flux, at 10 µM; outcome: serotonin added at its EC20 dose unless noted; potentiation: stronger effect = higher value, serotonin added at its EC20 dose unless noted
[15] = nonspecific calcium rise without TRPC4 – cell-based, HEK293 mu-opioid receptor line, counter-screen for TRPC4 activator project, confirmation (AID 449723;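 active = hit in primary screen, with calcium signal over 5 SD above buffer well mean in both duplicates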;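 note: counter screen cells carry the mu-opioid receptor alone and lack TRPC4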); conditions: HEK293 mu-opioid cells, Fluo-4 calcium fluorescence, at 10 µM; stronger effect = higher value
[16] = nonspecific potentiation of DAMGO calcium response – cell-based, HEK293 mu-opioid receptor line, counter-screen for TRPC4 allosteric potentiator project, confirmation (AID 449724;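 active = calcium signal rise more than 3 SD above the low-dose agonist control mean, in both duplicate plates and the primary screen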); conditions: HEK293 mu-opioid receptor cells, Fluo-4 calcium flux, at 10 µM; compound added before EC20 DAMGO stimulus unless noted

Chain of Short transient receptor potential channel 4 (Mus musculus) (Q9QUQ5 whole entry, looked up): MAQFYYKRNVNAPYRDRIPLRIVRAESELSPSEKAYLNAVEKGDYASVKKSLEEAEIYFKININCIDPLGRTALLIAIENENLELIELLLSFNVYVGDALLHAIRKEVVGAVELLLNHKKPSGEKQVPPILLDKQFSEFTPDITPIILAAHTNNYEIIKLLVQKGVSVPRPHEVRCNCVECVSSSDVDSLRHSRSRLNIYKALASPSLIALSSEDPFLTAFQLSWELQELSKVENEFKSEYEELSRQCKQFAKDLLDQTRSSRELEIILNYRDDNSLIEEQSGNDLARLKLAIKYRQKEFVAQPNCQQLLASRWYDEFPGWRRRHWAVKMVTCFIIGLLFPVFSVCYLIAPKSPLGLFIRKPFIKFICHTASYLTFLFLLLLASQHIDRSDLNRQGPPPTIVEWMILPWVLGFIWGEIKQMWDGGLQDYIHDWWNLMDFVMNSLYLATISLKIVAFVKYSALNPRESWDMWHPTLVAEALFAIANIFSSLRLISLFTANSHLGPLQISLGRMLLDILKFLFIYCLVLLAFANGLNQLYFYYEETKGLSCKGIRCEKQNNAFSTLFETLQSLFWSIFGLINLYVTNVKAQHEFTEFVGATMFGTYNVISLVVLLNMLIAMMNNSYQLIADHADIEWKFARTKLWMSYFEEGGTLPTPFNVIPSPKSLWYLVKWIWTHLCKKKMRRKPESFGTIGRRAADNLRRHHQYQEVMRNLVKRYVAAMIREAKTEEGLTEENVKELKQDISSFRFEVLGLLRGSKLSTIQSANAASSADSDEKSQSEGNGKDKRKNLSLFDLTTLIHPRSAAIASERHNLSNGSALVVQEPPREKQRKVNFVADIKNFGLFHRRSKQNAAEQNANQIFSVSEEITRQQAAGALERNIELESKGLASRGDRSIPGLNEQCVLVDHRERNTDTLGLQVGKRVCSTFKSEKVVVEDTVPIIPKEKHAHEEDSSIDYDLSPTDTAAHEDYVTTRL
Chain of Short transient receptor potential channel 6 (Mus musculus) (Q61143 whole entry, looked up): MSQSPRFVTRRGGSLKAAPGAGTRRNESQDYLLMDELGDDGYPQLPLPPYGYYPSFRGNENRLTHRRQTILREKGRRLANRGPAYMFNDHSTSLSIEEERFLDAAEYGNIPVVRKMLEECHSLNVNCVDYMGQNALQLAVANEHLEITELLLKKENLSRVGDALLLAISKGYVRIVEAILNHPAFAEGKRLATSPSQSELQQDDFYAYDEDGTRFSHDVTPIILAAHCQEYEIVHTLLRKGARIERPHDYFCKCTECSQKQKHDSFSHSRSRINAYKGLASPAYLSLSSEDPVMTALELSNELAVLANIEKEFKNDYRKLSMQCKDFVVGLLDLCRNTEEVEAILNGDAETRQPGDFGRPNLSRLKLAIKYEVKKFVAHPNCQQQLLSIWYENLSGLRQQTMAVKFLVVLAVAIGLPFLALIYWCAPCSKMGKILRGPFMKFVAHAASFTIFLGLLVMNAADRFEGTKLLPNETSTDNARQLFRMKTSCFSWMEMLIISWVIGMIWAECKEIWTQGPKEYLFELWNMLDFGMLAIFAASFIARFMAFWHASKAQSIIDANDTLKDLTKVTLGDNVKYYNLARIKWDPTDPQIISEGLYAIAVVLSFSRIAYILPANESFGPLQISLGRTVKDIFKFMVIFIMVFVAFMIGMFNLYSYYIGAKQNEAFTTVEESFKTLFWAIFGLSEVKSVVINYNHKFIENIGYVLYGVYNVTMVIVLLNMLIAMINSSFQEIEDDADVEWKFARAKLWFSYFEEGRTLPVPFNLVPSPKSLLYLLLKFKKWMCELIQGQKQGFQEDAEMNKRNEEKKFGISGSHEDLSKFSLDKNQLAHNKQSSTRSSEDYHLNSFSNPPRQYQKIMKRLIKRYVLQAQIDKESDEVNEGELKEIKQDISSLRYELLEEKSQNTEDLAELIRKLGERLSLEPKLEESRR

c1ccc2sc(C3CCCNC3)nc2c1 (stereo not drawn)
inactive: outcome [3] | outcome [4] | outcome [5] | outcome [6] | outcome [7] | outcome [8] | outcome [9] | outcome [11] | outcome [13] | outcome [14] | outcome [15] | outcome [16]
active: activation [1] 170% | activation [2] 115% | activation [10] 44% | activation [12] 95.3%

N=c1c[n+](CC23CC4CC(CC(C4)C2)C3)[n-]o1
active: activation [1] 294% | activation [2] 114% | activation [10] 38%
inactive: outcome [3] | outcome [4] | outcome [5] | outcome [6] | outcome [7] | outcome [8] | outcome [9] | outcome [11] | outcome [12] | outcome [13] | outcome [14] | outcome [15] | outcome [16]

COc1ccc(CNCCc2c[nH]c3ccccc23)c(OC)c1C
active: activation [1] 151% | activation [10] 63.5% | activation [12] 13.6%
inactive: outcome [2] | outcome [3] | outcome [4] | outcome [5] | outcome [6] | outcome [7] | outcome [8] | outcome [9] | outcome [11] | outcome [13] | outcome [14] | outcome [15] | outcome [16]

CCOC(=O)C1(c2ccccc2)CCN(CCC(=O)Nc2ccccc2OC)CC1
active: activation [1] 70% | activation [10] 62%
inactive: outcome [2] | outcome [3] | outcome [4] | outcome [5] | outcome [6] | outcome [7] | outcome [8] | outcome [9] inactive [setting not given] | outcome [11] inactive [setting not given] | outcome [12] | outcome [13] inactive [setting not given] | outcome [14] inactive [setting not given] | outcome [15] | outcome [16] inactive [setting not given]

CCN(CC)c1ccc(/C=C/[N+](=O)[O-])cc1
inactive: outcome [2] | outcome [3] | outcome [4] | outcome [5] | outcome [6] | outcome [7] | outcome [8] | outcome [9] | outcome [11] | outcome [13] | outcome [14] | outcome [16]
active: activation [1] 96% | activation [10] 906% | activation [12] 67.9% | activation [15] 113%

c1ccc2oc(N3CCNCC3)nc2c1
inactive: outcome [3] | outcome [5] | outcome [6] | outcome [7] | outcome [8] | outcome [9] | outcome [10] | outcome [11] | outcome [13] | outcome [15] | outcome [16]
active: activation [1] 81% | activation [2] 53% | potentiation [4] 19% | activation [12] 24.8% | potentiation [14] 31.8%

CCOC(=O)c1cc(C)n(CCc2cnc[nH]2)c1C
active: activation [1] 143% | activation [2] 89% | activation [10] 26% | activation [12] 76%
inactive: outcome [3] | outcome [4] | outcome [5] | outcome [6] | outcome [7] | outcome [8] | outcome [9] | outcome [11] | outcome [13] | outcome [14] | outcome [15] | outcome [16]

Cc1ccc(Cl)cc1N1CCN(CCN)CC1
inactive: outcome [3] | outcome [4] | outcome [5] | outcome [6] | outcome [7] | outcome [8] | outcome [9] | outcome [10] | outcome [11] | outcome [13] | outcome [14] | outcome [15] | outcome [16]
active: activation [1] 131% | activation [2] 119% | activation [12] 53.8%

Cn1cc[n+](C)c1P(=S)(c1ccccc1)c1ccccc1
inactive: outcome [1] | outcome [2] | outcome [3] | outcome [4] | outcome [5] | outcome [6] | outcome [7] | outcome [8] | outcome [9] | outcome [10] | outcome [11] | outcome [12] | outcome [13] | outcome [14] | outcome [15] | outcome [16]

CN1CCN(c2ccc([N+](=O)[O-])c3cccnc23)CC1
inactive: outcome [5] | outcome [6] | outcome [7] | outcome [8] | outcome [9] | outcome [10] | outcome [11] | outcome [13] | outcome [15] | outcome [16]
active: activation [1] 85% | activation [2] 78% | potentiation [3] 33% | potentiation [4] 26% | activation [12] 25.7% | potentiation [14] 16.9%

CCC1(C)CC(CCNCc2ccc(N(C)C)cc2)(c2ccc(F)cc2)CCO1 (stereo not drawn)
inactive: outcome [2] | outcome [3] | outcome [4] | outcome [5] | outcome [6] | outcome [7] | outcome [8] | outcome [9] | outcome [10] | outcome [11] | outcome [12] | outcome [13] | outcome [14] | outcome [15] | outcome [16]
active: activation [1] 184%

COc1ccccc1CC(=O)N1CCN(CCc2ccccc2)CC1
inactive: outcome [2] | outcome [3] | outcome [4] | outcome [5] | outcome [6] | outcome [7] | outcome [8] | outcome [9] | outcome [11] | outcome [13] | outcome [14] | outcome [15] | outcome [16]
active: activation [1] 79% | activation [10] 48.5% | activation [12] 13.4%

O=[N+]([O-])c1ccc(N2CCNCC2)c2ncccc12
inactive: outcome [5] | outcome [6] | outcome [7] | outcome [8] | outcome [9] | outcome [10] | outcome [11] | outcome [13] | outcome [15] | outcome [16]
active: activation [1] 69% | activation [2] 64% | potentiation [3] 19% | potentiation [4] 23% | activation [12] 38% | potentiation [14] 11%
